# High-throughput results (PubChem)
# FLuc modulator – counter-screen for miR-21 project: firefly luciferase inhibitors or activators; Potency, µM (doses to about 57.5 µM), inactives show top-dose activity change, negative = inhibition, hits mostly inhibitors; hit rate 6.9% among 360,000; P08659; purified FLuc, Km substrates, luminescence inhibition; AID 588342;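 note: plate controls were vehicle for no effect and reference inhibitor for full effect; nearly all actives have a fitted effect of over 55% in size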
# Target sequence (P08659 whole entry, looked up): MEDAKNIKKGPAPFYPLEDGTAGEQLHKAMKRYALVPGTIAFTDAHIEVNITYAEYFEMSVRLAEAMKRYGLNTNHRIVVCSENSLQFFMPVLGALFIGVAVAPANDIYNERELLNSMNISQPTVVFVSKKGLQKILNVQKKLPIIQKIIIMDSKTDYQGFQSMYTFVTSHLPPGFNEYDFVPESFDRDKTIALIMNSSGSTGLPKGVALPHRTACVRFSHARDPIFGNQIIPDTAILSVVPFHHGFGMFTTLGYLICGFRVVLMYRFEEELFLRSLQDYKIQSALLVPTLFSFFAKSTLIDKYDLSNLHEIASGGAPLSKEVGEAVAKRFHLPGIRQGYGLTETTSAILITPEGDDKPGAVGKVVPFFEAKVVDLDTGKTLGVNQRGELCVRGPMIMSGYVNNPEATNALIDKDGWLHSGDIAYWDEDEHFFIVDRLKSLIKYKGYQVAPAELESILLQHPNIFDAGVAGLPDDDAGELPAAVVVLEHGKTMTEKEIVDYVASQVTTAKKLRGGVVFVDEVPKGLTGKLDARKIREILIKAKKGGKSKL
#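 Biochemical qHTS of compounds, final roughly 60 µM downward over six points, against 10 nM purified firefly luciferase using Km concentrations of substrates (10 uM D-luciferin, 10 uM ATP) in Tris acetate pH 7.5 buffer; luminescence output.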
# Rab9 prom act – activates the Rab9 promoter; Potency, µM (series often up to 9.22 µM), inactives show top-dose activation, negative = inhibition, usual class: activators; hit rate 2.8% among 320,000; Huh7 Rab9 promoter-luciferase reporter, luminescence, 24 h; note: % of control where 0% means no effect; nearly all actives have a fitted effect of over 60% in size
#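 Quantitative HTS format; Huh7 Rab9-luciferase reporter cells (1500/well) receive compound 2 h post-plating, incubate 24 h at 37 °C, then get luciferase reagent for 10 min before luminescence reading.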
# NPC1 prom act – activators of NPC1 promoter | AID 485313 | Potency, µM (titrated, usually from 9.22 µM), for the others: at the top dose activation, actives largely listed as activators | hit rate 2.4% among 320,000 | Huh7 NPC1 promoter luciferase reporter, 24 h; note: % of control where 0% means no effect; nearly all actives have a fitted effect of over 60% in size
#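 Compounds in DMSO were transferred onto Huh7 NPC1-luciferase reporter cells pre-incubated 2 h; after 24 h at 37 °C, Amplite reagent was dispensed and luminescence recorded 10 min later.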
# SMN2 splice enh – enhancers of SMN2 splice variant expression | HEK293 SMN2-luciferase splicing reporter, luminescence, 30-36 h | Potency, µM (titrated, usually from 46.1 µM), without a hit: at the top dose activity change, positive = activation, hits mostly activators | hit rate 2.8% among 210,000 | AID 1458; note: % of control where 0% means no effect; nearly all actives have a fitted effect of over 55% in size
#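 qHTS luciferase splicing reporter: luminescence rises when SMN2 exon 7 is included in transfected HEK293 cells. Compound exposure lasted 30-36 h at 37C, with 4.5 mM final sodium butyrate as control, followed by a ONE-Glo read.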
# ELG1 genotoxic – induces genotoxicity in HEK293T cells with luciferase-tagged ELG1. HEK293T ELG1-luciferase reporter, luminescence, 16 h. Potency, µM (top dose mostly 46 µM), without a hit: at the top dose activity change, positive = activation, most hits filed as activators. hit rate 1.3% among 330,000. AID 504466; note: % of control where 0% means no effect; nearly all actives have a fitted effect of over 60% in size
#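 Quantitative HTS format in 1536-well plates. HEK293T ELG1-luciferase reporter cells receive test compound and are incubated 16 hr at 37 °C, 5% CO2; ONE-Glo added, 30 min room temperature, then luminescence read.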
# * hit, by the source's call; ? = inconclusive; . = not tested or not shown; ! = not active in a repeat; [ ] = dose if it differs, or a comment. This is a sample that favours compounds with a hit; in the whole collection about 7.5% have one here. Calls come from the whole dose curve; as a rule, active = well fitted curve in the direction sought with a large enough effect; inconclusive = small, poorly fitted or top-dose-only effect, or another doubt; inactive = no such curve, though single readings can be large; an effect the other way counts as inactive or inconclusive. Potency is the fitted concentration of half-maximal effect.
SMILES,FLuc modulator,Rab9 prom act,NPC1 prom act,SMN2 splice enh,ELG1 genotoxic
CCOc1c2ccc(C(=O)NCc3ccc(C)cc3)cc2nn1CC,-0.5%,-4.9%,-1.9%,12.6µM*,0.0%
Cc1ccc2nc(Nc3ccc4[nH]c(=O)[nH]c4c3)c(-n3nc(C)cc3C)nc2c1,0.849µM*,?,25.4%,17.8µM*,?
CCCc1nc2ccccc2c(C(=O)OCC(=O)N2CCc3ccccc32)c1CC,?,-1.9%,-1.2%,-51.4%,-12.7%
CC(=O)CSc1nc2ccccc2o1,-15.7%,19.2%,5.2%,2.6%,?
COc1ccc(N2C(=O)C(Cl)=C(Nc3ccccc3OC)C2=O)cc1,23.9µM*,-7.0%,2.1%,-32.7%,0.6%
CCCCN(C)CCNC(=O)c1cc2cc3ccc(OC)cc3nc2o1,0.1%,-14.8%,-2.7%,.,-2.1%
Clc1ccc(/C=N/NC2=Nc3cccc4cccc2c34)cc1,1.69µM*,0.631µM*,0.631µM*,11.2µM*,?
CCN(CC(=O)Nc1c(F)cccc1F)C(=O)/C=C/c1ccc(C)cc1,19µM*,?,?,.,?
COc1ccc(/C=C2\CCC(C3CCCC3)C2=O)c(OC)c1 (stereo unspecified),21.3µM*,13.4%,24.6%,.,8.3%
Cc1ccc2nc(Nc3nc(-c4ccccc4)cc(=O)[nH]3)nc(C)c2c1,-11.0%,-4.4%,-2.4%,-21.0%,?
NS(=O)(=O)c1ccc(N=NN2CCCCC2)cc1,16.9µM*,?,?,.,11.4%
O=C(Nc1c(C(=O)Nc2cccc(F)c2)oc2ccccc12)c1cc2ccccc2o1,?,.,.,11.8%,.
Clc1ccc(C2=Nn3c(nnc3-c3n[nH]c4c3CCC4)SC2)cc1Cl,0.1%,-5.0%,-8.9%,10µM*,?
CCNc1nc(NC(C)C)nc(N(C#N)C(C)C(=O)N(CC)CC)n1 (stereo unspecified),-1.6%,1.5%,-0.1%,.,2.1%
CCc1ccc(Nc2ncnc3sc4c(c23)CCCC4)cc1,-13.5%,.,.,.,.
COC(=O)c1sc(N2C(=O)C(O)=C(C(=O)c3ccc(C)o3)C2c2ccc([N+](=O)[O-])cc2)nc1C (stereo unspecified),19µM*,1.78µM*,3.55µM*,.,?
CC1CC(C)CN(C(=O)/C=C/c2ccc(S(=O)(=O)N3CCOCC3)cc2)C1 (stereo unspecified),-0.3%,-2.8%,0.0%,.,1.1%
Cc1ccc(Nc2nc(Cl)nc(NC(C)(C)C)n2)cc1,12µM*,21.0%,?,.,?
CC(=O)Nc1sc(N/N=C\c2ccccc2F)nc1-c1cccs1,-17.3%,14.7%,11.6%,-40.1%,?
CCOc1ccc(C(=O)NC(=S)Nc2cccnc2)cc1,?,2.82µM*,?,?,9.5%
Cc1nnc(NC(=O)CSc2ccc(-c3ccc(Cl)cc3)nn2)s1,?,0.0%,16.6%,12.5%,?
O=C1C(C=Nc2ccccc2O)=C(O)c2ccccc21,?,?,?,35.5µM*,16.9%
CCOC(=O)c1c(/C=N/Nc2ccccc2)c2sc(C)cc2n1C,?,14.1%,11.3%,.,.
O=C(Nc1nc2ccc([N+](=O)[O-])cc2s1)c1ccco1,2.13µM*,0.794µM*,1.58µM*,3.55µM*,-10.4%
COc1cc(/C=N\Nc2nc(-c3ccc(C)cc3)c(NC(C)=O)s2)ccc1O,?,-0.3%,-2.7%,.,2.1%
SMILES,FLuc modulator,Rab9 prom act,NPC1 prom act,SMN2 splice enh,ELG1 genotoxic
COc1ccc(-c2nn(-c3ccccc3)cc2C(=O)NC2CCC(C)CC2)cc1 (stereo unspecified),0.0%,-7.7%,-3.3%,.,7.3%
CN(C)S(=O)(=O)c1cccc(NC(=O)c2n[nH]c(=O)c3ccccc23)c1,-12.2%,-3.8%,-1.3%,-2.4%,-5.4%
C/C(=N\Nc1nccnc1Cl)c1ccc(O)cc1,?,15.4%,16.7%,.,11.5%
O=C(Nc1ccc(NC(=O)c2cccs2)cc1)c1ccccc1,-9.5%,3.98µM*,?,.,?
Cc1cccc(-n2c(C)nc3cc(C(=O)N4CCOCC4)ccc32)c1,-2.4%,7.5%,2.2%,.,8.2%
CCOc1ccc(NC(=O)c2ccc(OC)cc2)cc1,?,20.1%[1.84 µM],?,12.6%,15.9%
O=C1OCCC1Sc1nnc(-c2ccc(Cl)cc2Cl)o1 (stereo unspecified),1.35µM*,-3.6%,-0.1%,.,-5.0%
O=C(Oc1ccc(F)cc1)c1nc(SCc2ccccc2F)ncc1Cl,2.8%,.,.,10.9%,.
O=C(Nc1ccccc1F)c1ccc(CSc2ncccn2)cc1,?,3.55µM*,3.55µM*,?,?
Cc1cc(C)c(NC(=O)c2ccc(CNS(=O)(=O)c3cc(C(F)(F)F)ccc3Cl)cc2)c(C)c1,0.0%,-6.4%,-4.3%,-22.1%,-3.6%
CCOc1ccccc1OCCC(=O)Nc1ccc2c(c1)OCO2,.,.,.,.,1.7%
O=C1CC(c2ccccc2)C(C(=O)Nc2ccccc2F)N1 (stereo unspecified),5.3%,-10.5%,-4.9%,-4.0%,1.2%
CCCCNC(=O)c1ccc(NC(=O)C2CCCO2)cc1 (stereo unspecified),-4.7%,-5.0%,-2.6%,11.5%,-4.0%
C/C(CC(=O)Nc1ccccc1-c1ccccc1)=N\NC(=O)COc1ccc(C)cc1Br,-11.2%,21.8%,14.7%,-10.7%,23.1µM*
COc1ccc(C(C(=O)NCc2ccccc2)N(C(=O)Cn2nnc3ccccc32)c2ccc(OC)cc2)cc1 (stereo unspecified),0.5%,.,.,9.4%,.
Cc1cc(C)n2c(Br)c(CSc3nc4ccccc4s3)nc2n1,?,?,?,11.2µM*,?
O=C(Nc1ccc(Cl)cc1)NC1CCCCC1,?,2.51µM*,1.12µM*,11.2µM*,20.2%
COc1cc(C(=O)Nc2ccc(Cl)c(-c3nc4ncccc4o3)c2)cc(OC)c1OC,0.7%,.,.,-8.1%,.
CCc1c(C)nc(SCC(N)=O)c(C#N)c1C,3.8%,7.2%,-0.2%,2.4%,-0.2%
COc1ccccc1N1CCN(C(=O)/C=C/c2ccc3c(c2)OCO3)CC1,-9.3%,1.2%,-3.2%,-9.6%,-6.1%
CCc1cccc2c(C(=O)COC(=O)c3nn(C)c(=O)c4ccccc34)c[nH]c12,13.5µM*,-1.0%,-1.9%,-2.5%,-19.2%
COc1ccc(C2=Nn3c(nnc3-c3cc(C)[nH]n3)SC2)cc1,-1.3%,-2.2%,-8.4%,.,20.6µM*
CC(C)C1O[C@H](/C=C\c2ccccc2)OCC1(C)C (stereo partly specified),.,.,.,-10.9%[9.22 µM],.
CC(C)N(C(=O)c1cc2c(Cl)nc3ccccc3c2s1)C1CCCCC1,-11.7%,.,.,6.2%,.
NC(N)=Nc1nc2cc([N+](=O)[O-])ccc2o1,?,8.9%,-1.3%,.,10.2%
c1ccc(COc2ccc(Nc3ncnc4nc[nH]c34)cc2)cc1,10.7µM*,?,?,0.1%,?
CCOC(=O)Cc1c(C)nc2c(-c3ccccc3)cnn2c1C,?,28.0%,13.9%,17.4%,14.5%
